From PubChem
Rows were chosen to be rich in hits. Some 2.6% of all compounds tested hit in one or more screens of this group.
Bst PK mod: pyruvate kinase (B. stearothermophilus) modulation. purified pyruvate kinase, luminescence ATP production; ribose 5-phosphate activator present at AC10. Potency, µM. actives 1.2% (n = 51,000); in the data active means potency below about 11 µM; inconclusive means mostly about 12 µM to 25 µM;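 the screen sought inhibitors and activators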
FLuc inh: inhibitors of firefly luciferase; P08659; purified firefly luciferase, luminescence, 8 min; Potency, µM (titrated, usually from 57.1 µM), most hits filed as inhibitors; actives 2.2% (n = 72,000); further: nearly all actives have a fitted effect of over 40% in size
Target sequence (P08659 whole entry, looked up): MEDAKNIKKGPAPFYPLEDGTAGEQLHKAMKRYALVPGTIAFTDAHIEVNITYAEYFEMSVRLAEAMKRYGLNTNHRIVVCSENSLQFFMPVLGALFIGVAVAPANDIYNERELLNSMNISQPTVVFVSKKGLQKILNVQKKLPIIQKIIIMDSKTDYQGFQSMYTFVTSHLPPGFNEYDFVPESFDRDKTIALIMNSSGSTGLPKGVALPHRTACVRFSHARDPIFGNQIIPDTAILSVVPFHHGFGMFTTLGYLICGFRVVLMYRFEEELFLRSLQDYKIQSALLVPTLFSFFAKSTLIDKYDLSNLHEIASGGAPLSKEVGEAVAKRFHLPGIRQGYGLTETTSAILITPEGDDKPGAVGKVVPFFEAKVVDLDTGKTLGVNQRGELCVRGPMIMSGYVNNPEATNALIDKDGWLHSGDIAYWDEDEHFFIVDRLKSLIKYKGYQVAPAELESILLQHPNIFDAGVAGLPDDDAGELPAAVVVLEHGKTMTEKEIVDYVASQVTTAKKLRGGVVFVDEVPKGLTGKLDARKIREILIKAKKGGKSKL
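Compounds were tested as concentration series (qHTS) against purified P. pyralis luciferase with luciferin and 10 uM ATP in 50 mM imidazole pH 7.2, 50 mM KCl, 7 mM MgCl2, 0.01% Tween 20, 0.05% BSA. Luminescence was read after 8 min at ambient temperature.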
HBB splicing: modulators of hemoglobin beta chain splicing. HBB splicing reporter cell assay, activation; EGFP reporter with mutant IVS2-654 intron; response scale: normalised to 500 nM splice-correcting PNA. actives 0.06% (n = 65,000). Potency, µM (titrated, usually from 46.1 µM), most hits filed as activators
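Compounds were applied for 2 days to HeLa EGFP-654 cells, 500/well in Optimem with 2% FCS. The reporter's EGFP is disrupted by mis-splicing of beta-globin intron IVS2-654. Readout: summed well GFP fluorescence from 488 nm laser scanning; reference was 500 nM antisense […] 654 PNA.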
Epigenetic mod: derepresses silenced GFP locus in mouse C127i cells. mouse C127i GFP locus derepression, cytometry, 30 h. Potency, µM (top dose mostly 46.1 µM). actives 0.09% (n = 68,000). AID 597
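Locus derepression in mouse mammary C127i cells whose integrated CMV-GFP reporter is normally silent; GFP expression after 30 h compound treatment was quantified by counting fluorescent cells.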
Numbers stand for hits; ! = not active in a repeat; [ ] = remark or other dose. Unless noted, the call rests on the fitted dose curve; in most records, active means well fitted curve in the direction sought with a large enough effect; inconclusive means small, poorly fitted or top-dose-only effect, or another doubt; inactive means no such curve, though single readings can be large; an effect the other way counts as inactive or inconclusive.

For C[C@@H]1O[C@@H](O[C@H]2C[C@@H](O)[C@]3(CO)[C@@H]4[C@@H](O)C[C@]5(C)[C@H]([C@@H]6COC(=O)C6)CC[C@@]5(O)[C@H]4CC[C@@]3(O)C2)[C@H](O)[C@H](O)[C@@H]1O the results were FLuc inh inactive, HBB splicing inactive and Epigenetic mod inactive.
For COc1ccc2c(c[n+](C)c3c4cc5c(cc4ccc23)OCO5)c1OC the results were FLuc inh 31.6µM, HBB splicing inactive and Epigenetic mod inactive.
For COC(=O)c1ccccc1C(=O)OC the results were HBB splicing inactive.
For CN1CCN(c2ccc3nc(-c4ccc5nc(-c6ccc(O)cc6)[nH]c5c4)[nH]c3c2)CC1 the results were FLuc inh 3.98µM, HBB splicing inactive[9.22 µM] and Epigenetic mod inactive[9.22 µM].
Screening Cc1ccc2cccc(OC(=O)N3CCCC3)c2n1 returned Bst PK mod inconclusive, FLuc inh inactive, HBB splicing inactive and Epigenetic mod inactive.
Screening CC[C@@H]1CN2CC[C@@H]1C[C@H]2[C@@H](O)c1ccnc2ccc(OC)cc12 returned FLuc inh inactive[11.4 µM] and Epigenetic mod inactive[9.22 µM].
`CN1CC[C@@]2(c3cccc(O)c3)Cc3nc4ccccc4cc3C[C@H]2C1` gave FLuc inh 25.1µM and Epigenetic mod inactive.
Screening C[C@@H]1O[C@H](O[C@H]2C[C@@H](O)[C@]3(CO)[C@H]4[C@H](O)C[C@]5(C)[C@@H](C6=CC(=O)OC6)CC[C@@]5(O)[C@H]4CC[C@]3(O)C2)[C@@H](O)[C@H](O)[C@H]1O returned FLuc inh inactive[11.4 µM] and Epigenetic mod inactive[9.22 µM].
For Cc1nc2ccccc2c(=O)n1-n1cnnc1 the results were Bst PK mod inactive, FLuc inh inactive, HBB splicing inactive and Epigenetic mod inactive.
`O=c1c2ccccc2[se]n1-c1ccccc1` gave Bst PK mod inactive, FLuc inh 15.8µM, HBB splicing inactive and Epigenetic mod inactive.
`CC(C)(C)OOC(=O)c1ccccc1` gave HBB splicing inactive.
Screening O=C(O)/C=C\c1ccc[c]([Sb](=[O])([OH])[OH])c1 returned FLuc inh inactive[11.4 µM], HBB splicing inactive[9.22 µM] and Epigenetic mod inactive[9.22 µM].
For Cc1ccc2nc3c(cc2c1)CC1(C(=O)N(C)C(=O)N(C)C1=O)C1CCCCN31 (stereo not given) the results were Bst PK mod inconclusive, FLuc inh 6.31µM, HBB splicing inactive and Epigenetic mod inactive.
`CC(=O)c1c(C)nc2ccccc2c1N` gave Bst PK mod 2.46, FLuc inh 3.16µM, HBB splicing inactive and Epigenetic mod inactive.
Screening Cc1ccc2nc3c(cc2c1)CC1(C(=O)N(C)C(=O)N(C)C1=O)C1COCCN31 (stereo not given) returned FLuc inh inconclusive, HBB splicing inactive and Epigenetic mod inactive.
For Cc1ccc2nc(N3CCN(C)CC3)[nH]c2c1 the results were FLuc inh inactive, HBB splicing inactive and Epigenetic mod inactive.
CCN(CC)CCCN=Cc1c(O)n(Cc2ccc(F)cc2)c(=O)[nH]c1=O was read as FLuc inh 12.6µM, HBB splicing inactive and Epigenetic mod inactive.
COC(=O)c1ccc(COC(=O)c2ccccn2)cc1 was read as FLuc inh 25.1µM, HBB splicing inactive and Epigenetic mod inactive.
O=C1CCCN1CC#CCN1CCCC1 was read as FLuc inh 25.1µM!, HBB splicing inactive and Epigenetic mod inactive.
`CC1=NN=C(c2ccc(N)cc2)c2cc3c(cc2C1)OCO3` gave FLuc inh 2µM!, HBB splicing inactive and Epigenetic mod inactive.
CN[C@H]1[C@H](C)O[C@@H](O[C@@H]2C/C=C(/C)C/C(C)=C\C=C/CC[C@@H](C)CNC(=O)/C=C\C=C/[C@H]2C)C[C@@H]1O was read as FLuc inh inactive[11.4 µM], HBB splicing inactive[9.22 µM] and Epigenetic mod inactive[9.22 µM].
`COc1ccc(P2(=O)Nc3ccccc3N2)cc1` gave FLuc inh 6.31µM, HBB splicing inactive[0.369 µM] and Epigenetic mod inactive.
Screening CN1CSC(=S)N(C)C1 returned FLuc inh inactive, HBB splicing inactive and Epigenetic mod 6.31µM.
Screening CCN(CC)C(=O)N[C@@H]1C=C2c3cccc4[nH]cc(c34)C[C@@H]2N(C)C1 returned FLuc inh inactive, HBB splicing inactive and Epigenetic mod inactive.
`CN(C)C(=O)Oc1ccc(OC(=O)c2ccccc2)cc1` gave Bst PK mod inactive, FLuc inh 15.8µM, HBB splicing inactive and Epigenetic mod inactive.
CCCCCCn1c(O)c(C=NC2CCCCC2N)c(=O)[nH]c1=O (stereo not given) was read as Bst PK mod 2.71, FLuc inh 1.26µM, HBB splicing inactive and Epigenetic mod inactive.
`CC(=O)[O-].CC(=O)[O-].O.O.O.[Pb+2]` gave HBB splicing inactive.
O=C(Oc1ccc2ccccc2c1Cl)N1CCCC1 was read as FLuc inh 15.8µM, HBB splicing inactive and Epigenetic mod inactive.
Screening CO[C@@H](C)[C@](O)(C(=O)OC1=CCN2CC[C@H](O)[C@H]12)C(C)C returned FLuc inh inactive[11.4 µM] and Epigenetic mod inactive[9.22 µM].
Screening O=c1cccc2n1C[C@@H]1C[C@H]2CN2CCCC[C@H]12 returned FLuc inh inactive[11.4 µM] and Epigenetic mod inactive[9.22 µM].
